PubChem BioAssay AID1159580 (chemical genetic matrix, 2015)
Among all 5,500 compounds or so, about 2,000 (36%) were called active. Roughly 18% stayed inconclusive and do not appear here. Rule as the data show it: active = normalized growth mostly below about 0.91 (no sharp cut-off); inconclusive = no clear call, values can overlap the other calls; inactive = mostly above about 0.92. Some of the results follow.

Experiment: chemical genetic growth profiling, strain panel (AID 1159580);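 also: tested at 20 µM; growth read once vehicle control cultures reached saturation at 30 °C; 1 = growth at the plate median or of vehicle wells; lower values mean less growth of the strain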
Details: S. cerevisiae deletion strains, growth OD

Measured: normalized growth

CC(C)CCCC(C)[C@H]1CCC2C3CC[C@@H]4C[C@H](O)CC[C@]4(C)C3CC[C@@]21C (stereo partly drawn)
inactive: locus YAL013W, strain DEP1, stronger effect = lower value 1.04 | locus YBR021W, strain FUR4, stronger effect = lower value 0.992 | locus YBR229C, strain ROT2, stronger effect = lower value 1 | locus YCL029C, strain bik1, stronger effect = lower value 1.02 | locus YDL035C, strain GPR1, stronger effect = lower value 1.02 | locus YDL074C, strain BRE1, stronger effect = lower value 1.01 | locus YDL101C, strain DUN1, stronger effect = lower value 1.01 | locus YDL185W, strain tfp1, stronger effect = lower value 1.02 | locus YDL192W, strain arf1, stronger effect = lower value 1 | locus YDR101C, strain arx1, stronger effect = lower value 0.991 | locus YDR162C, strain NBP2, stronger effect = lower value 1.03 | locus YDR318W, strain mcm21, stronger effect = lower value 1.01 | locus YDR388W, stronger effect = lower value 1 | locus YDR502C, strain sam2, stronger effect = lower value 0.999 | locus YEL061C, strain CIN8, stronger effect = lower value 1 | locus YER110C, stronger effect = lower value 1.01 | locus YER155C, strain BEM2, stronger effect = lower value 1 | locus YER167W, strain BCK2, stronger effect = lower value 1.02 | locus YGL078C, strain dbp3, stronger effect = lower value 1 | locus YGL086W, strain mad1, stronger effect = lower value 1 | locus YGL248W, strain PDE1, stronger effect = lower value 1.01 | locus YGR135W, strain pre9, stronger effect = lower value 1.01 | locus YGR252W, strain gcn5, stronger effect = lower value 0.985 | locus YHR030C, strain SLT2, stronger effect = lower value 1.01 | locus YHR079C, strain IRE1 (second series), stronger effect = lower value 0.997 | locus YHR094C, strain hxt1, stronger effect = lower value 1.01 | locus YHR129C, strain ARP1, stronger effect = lower value 1 | locus YHR200W, strain rpn10, stronger effect = lower value 1 | locus YIL066C, strain RNR3, stronger effect = lower value 1.03 | locus YIL073C, strain SPO22, stronger effect = lower value 1.03 | locus YIL125W, strain kgd1, stronger effect = lower value 0.999 | locus YIR030C, strain dcg1, stronger effect = lower value 1 | locus YJL095W, strain BCK1, stronger effect = lower value 1.01 | locus YJL134W, strain LCB3, stronger effect = lower value 1.01 | locus YJL168C, strain set2, stronger effect = lower value 0.994 | locus YJL187C, strain SWE1 (second series), stronger effect = lower value 1.01 | locus YJR043C, strain POL32, stronger effect = lower value 1.01 | locus YJR075W, strain HOC1, stronger effect = lower value 1 | locus YKL009W, strain mrt4, stronger effect = lower value 1.02 | locus YKL068W, stronger effect = lower value 1 | locus YKL085W, strain MDH1 (second series), stronger effect = lower value 1.01 | locus YKL085W, strain MDH1, stronger effect = lower value 1.01 | locus YKL190W, strain CNB1, stronger effect = lower value 1.01 | locus YKR001C, strain vps1, stronger effect = lower value 0.998 | locus YLR039C, strain RIC1, stronger effect = lower value 1.06 | locus YLR058C, strain SHM2, stronger effect = lower value 1 | locus YLR102C, strain apc9, stronger effect = lower value 1 | locus YLR262C, strain YPT6, stronger effect = lower value 1.06 | locus YLR268W, strain sec22, stronger effect = lower value 0.999 | locus YLR330W, strain CHS5, stronger effect = lower value 1.01 | locus YLR342W, strain FKS1 (second series), stronger effect = lower value 1.01 | locus YLR371W, strain rom2, stronger effect = lower value 1.02 | locus YLR418C, strain cdc73, stronger effect = lower value 0.978 | locus YML016C, strain PPZ1, stronger effect = lower value 1.01 | locus YML032C, strain rad52, stronger effect = lower value 1 | locus YML124C, strain tub3, stronger effect = lower value 1 | locus YMR078C, strain ctf18, stronger effect = lower value 1 | locus YMR223W, strain ubp8, stronger effect = lower value 1.01 | locus YMR307W, strain GAS1, stronger effect = lower value 1.07 | locus YNL067W, strain RPL9B, stronger effect = lower value 1.01 | locus YNL153C, strain GIM3, stronger effect = lower value 1.01 | locus YNL233W, strain BNI4, stronger effect = lower value 1.01 | locus YNL250W, strain rad50, stronger effect = lower value 1 | locus YNL271C, strain bni1, stronger effect = lower value 1.01 | locus YNL298W, strain CLA4, stronger effect = lower value 1 | locus YNL307C, strain MCK1, stronger effect = lower value 1.01 | locus YNL322C, strain KRE1, stronger effect = lower value 1.01 | locus YNR052C, strain pop2, stronger effect = lower value 0.999 | locus YOL006C, strain TOP1, stronger effect = lower value 1.04 | locus YOL012C, strain htz1 0.869 | locus YOL147C, strain pex11, stronger effect = lower value 0.991 | locus YOR061W, strain CKA2, stronger effect = lower value 1.01 | locus YOR069W, strain VPS5, stronger effect = lower value 1.01 | locus YOR136W, strain idh2, stronger effect = lower value 0.994 | locus YOR144C, strain elg1, stronger effect = lower value 0.987 | locus YOR184W, strain ser1, stronger effect = lower value 0.989 | locus YOR316C, strain cot1, stronger effect = lower value 1 | locus YPL055C, strain LGE1, stronger effect = lower value 1.01 | locus YPR119W, strain clb2, stronger effect = lower value 1 | locus YPR141C, strain kar3, stronger effect = lower value 1.02 | locus YPR163C, strain tif3, stronger effect = lower value 1.01 | locus YPR167C, strain met16, stronger effect = lower value 1 | strain wtn01, stronger effect = lower value 1
